Assay results: PubChem BioAssay (NCATS)
Records with an inconclusive call do not appear. Active and inactive are the calls of the source. Unless noted, calls come from the whole dose curve; as a rule, active = well fitted curve in either direction with a large enough effect (not every such curve was filed as active); inconclusive = small, poorly fitted or top-dose-only effect, or another doubt; inactive = flat fitted curve, though single readings scatter.

Assays:
[1] = biological target: Lysosomal acid glucosylceramidase (Homo sapiens) (UniProt P04062); experiment: Glucocerebrosidase-p2 (AID 348; in the data active = potency below about 10 µM; note: potency is the fitted concentration of half-maximal effect); conditions: purified GBA, blue fluorogenic substrate, 40 min
Procedure, shortened: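 Normal human glucocerebrosidase (0.2 nM) with blue fluorogenic substrate (80 uM final) in citrate/phosphate pH 5.9 with 10mM sodium taurocholate, 0.01% tween-20; 40 min RT, NaOH/glycine stop; fluorescence Ex 365/Em 440; AC50 from a titration from 0.6 nM upwards.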

[2] = AP1 Signaling Pathway (AID 357); conditions: ME-180 AP-1-bla reporter, EGF-induced, beta-lactamase ratio, 5 h; at 7.69 µM (top of the series) unless noted;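 note: ME-180 reporter cells stimulated with EGF at its EC50 level; % is set by controls: 0 for no effect and ±100 for the full control effect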
Procedure, shortened: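 Read-out was the 460nm/530nm emission ratio (excitation 405nm) after CCF4 loading for 2.5 hours at room temperature. Cells carried an AP-1-driven beta-lactamase reporter, were stimulated with EC50 EGF plus compound for 5 hours, and AC50 values came from titrations.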

[3] = biological target: Cytochrome P450 1A2 (Homo sapiens) (UniProt P05177); experiment: p450-cyp1a2 (AID 410; calls by dose curve;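 note: -100% = full effect of reference inhibitor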); conditions: recombinant CYP1A2, luciferin-ME demethylation, luminescence; series mostly up to 11.4 µM
Procedure, shortened: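 Luminescent demethylation readout: Luciferin-ME (100uM, equal to Km) turned over by 20nM CYP1A2 for 60 min at room temperature after NADPH regeneration addition, following 10 min compound preincubation. Normalization used 57 uM furafylline as full inhibition.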

[4] = NFAT Signaling Pathway (AID 444); conditions: Jurkat NFAT-bla M1, carbachol, beta-lactamase ratio, 5 h; at 7.69 µM (top of the series) unless noted;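 note: carbachol stimulus at about its EC50 of 1 µM final; % is set by controls: 0 for no effect and ±100 for the full control effect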
Procedure, shortened: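 Jurkat cells with NFAT-driven β-lactamase reporter and co-expressed M1 receptor, stimulated with carbachol (final 1 uM, ~EC50), compound titration, 5 h at 37 °C. CCF4 loaded 1 h at RT; 460/530 nm ratio gave %activity and AC50.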

[5] = Stat Signaling Pathway (AID 446); conditions: ME-180 SIE beta-lactamase reporter, IL-6 stimulated, 5 h; at 7.69 µM (top of the series) unless noted;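 note: ME-180 cervical cancer cells given 40 pM IL-6 alongside compound; SIE-controlled beta-lactamase reporter measured as 460/530 nm FRET emission ratio; % is set by controls: 0 for no effect and ±100 for the full control effect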
Procedure, shortened: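 Normalization used AC90 stimulation (300 pM IL-6) and AC90 inhibition (125 nM pan-JAK inhibitor at 40 pM IL-6). The underlying signal is SIE-driven beta-lactamase in ME-180 cells after 5 h IL-6 exposure with compound.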

[6] = biological target: Glucocorticoid receptor (Homo sapiens) (UniProt P04150); experiment: GR-GFP Redistribution (AID 450;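 active = compounds whose dose series gives a full or clear partial fitted curve of increased nuclear translocation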; note: potency is the fitted concentration of half-maximal effect); conditions: U2OS GR-GFP nuclear translocation, laser cytometry, 2 h
[7] = biological target: Glucocorticoid receptor (Homo sapiens) (UniProt P04150); experiment: GR-EFC Redistribution (AID 451; calls by dose curve; note: potency is the fitted concentration of half-maximal effect); conditions: CHO-K1 GR-EFC translocation, beta-gal luminescence, 2 h
Procedure, shortened: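 CHO-K1 cells expressing nuclear EA and GR-ED fragments of b-gal; compounds titrated up to 46 uM final, 2 h at 37 C. GR nuclear translocation read as complemented b-gal luminescence after 1 h RT detection.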

[8] = biological target: Mitogen-activated protein kinase 10 (Mus musculus) (UniProt Q61831); experiment: JNK3 AlphaScreen Assay (AID 530); conditions: JNK3 lysate, c-Jun phosphorylation; series mostly up to 11.4 µM;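 note: kinase came from lysate of stimulated human HepG2 cells; signal reports phosphorylation of biotinylated GST-cJun 1-79 at Ser73 with 10 µM ATP; % is set by controls: 0 for no effect and ±100 for the full control effect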
Procedure, shortened: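 Activity was read by AlphaScreen after JNK3-containing HepG2 lysate (cytokine pre-activated) phosphorylated biotinylated GST-cJun with 10 uM ATP at room temperature. Phospho-Ser73 cJun antibody with Protein-A acceptor beads provided detection.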

[9] = biological target: 3',5'-cyclic-AMP phosphodiesterase 4B (Homo sapiens) (UniProt Q07343); experiment: qHTS Assay for Inhibitors of PDE-IV (AID 607; active = well fitted activation curve with a large enough effect in the main read-out, with a control signal flat, not every such curve was filed as active; note: % of control where 0% means no effect); conditions: HEK293 ACTOne CNG channel cells, membrane potential fluorescence; series mostly up to 22.9 µM
Procedure, shortened: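 HEK293 ACTOne cells with CNG channel (1000/well), endogenous PDE4; membrane potential dye, compounds up to 22.9 uM final. Fluorescence Ex 535/Em 590; RO 20-1724 (100 uM final) as reference.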

[10] = qHTS Assay for Identification of Small Molecule Agonists for Hypoxia Response Element Signaling Pathway (AID 914; active = well fitted activation curve with a large enough effect in the signal ratio, with a control signal flat, not every such curve was filed as active; the % refers to the signal ratio; note: % of control where 0% means no effect); conditions: ME-180 (cervical carcinoma) HRE-bla reporter, beta-lactamase ratio, CoCl2, 17 h; activation: active compounds read high
Procedure, shortened: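 HRE-bla ME-180 assay for agonist-like enhancement of an EC50 CoCl2 stimulus: 17 h at 37 degrees Celsius, CCF4 for 2.5 h, ratiometric 460/530 nm signal converted to %Activity and fitted to AC50.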

Sequence of Glucocorticoid receptor (Homo sapiens) (P04150 whole entry, looked up, the tested form may be a part): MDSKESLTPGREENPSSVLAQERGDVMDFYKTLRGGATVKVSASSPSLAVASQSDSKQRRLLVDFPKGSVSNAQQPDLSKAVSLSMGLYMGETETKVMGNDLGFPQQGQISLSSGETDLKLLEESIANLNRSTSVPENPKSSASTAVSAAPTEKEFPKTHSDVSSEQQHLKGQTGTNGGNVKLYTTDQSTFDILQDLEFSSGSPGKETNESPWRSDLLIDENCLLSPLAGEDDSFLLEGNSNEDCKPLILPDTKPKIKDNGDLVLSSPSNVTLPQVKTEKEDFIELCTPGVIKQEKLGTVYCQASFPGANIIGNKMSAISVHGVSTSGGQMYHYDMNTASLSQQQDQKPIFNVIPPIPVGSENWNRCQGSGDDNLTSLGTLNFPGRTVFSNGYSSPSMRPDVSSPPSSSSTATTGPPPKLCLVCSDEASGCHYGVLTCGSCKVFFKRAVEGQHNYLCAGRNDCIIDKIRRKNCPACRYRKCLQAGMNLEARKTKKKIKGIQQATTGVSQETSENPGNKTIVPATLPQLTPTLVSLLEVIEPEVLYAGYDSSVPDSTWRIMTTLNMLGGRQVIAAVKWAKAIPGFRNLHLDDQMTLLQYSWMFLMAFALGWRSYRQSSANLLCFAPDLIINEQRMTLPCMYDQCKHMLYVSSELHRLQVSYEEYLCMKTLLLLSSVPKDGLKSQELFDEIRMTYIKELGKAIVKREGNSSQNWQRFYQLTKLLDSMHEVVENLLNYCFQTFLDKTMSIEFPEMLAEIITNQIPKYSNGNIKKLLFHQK
Sequence of Cytochrome P450 1A2 (Homo sapiens) (P05177 whole entry, looked up): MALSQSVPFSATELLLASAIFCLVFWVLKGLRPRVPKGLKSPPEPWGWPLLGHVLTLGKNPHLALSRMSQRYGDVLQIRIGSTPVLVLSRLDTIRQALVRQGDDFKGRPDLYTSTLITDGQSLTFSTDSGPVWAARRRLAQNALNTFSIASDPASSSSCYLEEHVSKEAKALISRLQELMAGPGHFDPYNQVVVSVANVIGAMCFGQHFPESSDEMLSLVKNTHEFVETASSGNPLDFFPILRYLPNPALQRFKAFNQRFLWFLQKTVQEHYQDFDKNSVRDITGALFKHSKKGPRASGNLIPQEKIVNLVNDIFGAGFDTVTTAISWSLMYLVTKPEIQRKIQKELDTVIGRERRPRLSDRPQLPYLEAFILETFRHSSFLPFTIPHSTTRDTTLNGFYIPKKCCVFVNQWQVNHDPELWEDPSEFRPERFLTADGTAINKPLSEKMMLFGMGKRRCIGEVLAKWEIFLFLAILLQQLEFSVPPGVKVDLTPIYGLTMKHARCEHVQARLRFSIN
Sequence of 3',5'-cyclic-AMP phosphodiesterase 4B (Homo sapiens) (Q07343 whole entry, looked up): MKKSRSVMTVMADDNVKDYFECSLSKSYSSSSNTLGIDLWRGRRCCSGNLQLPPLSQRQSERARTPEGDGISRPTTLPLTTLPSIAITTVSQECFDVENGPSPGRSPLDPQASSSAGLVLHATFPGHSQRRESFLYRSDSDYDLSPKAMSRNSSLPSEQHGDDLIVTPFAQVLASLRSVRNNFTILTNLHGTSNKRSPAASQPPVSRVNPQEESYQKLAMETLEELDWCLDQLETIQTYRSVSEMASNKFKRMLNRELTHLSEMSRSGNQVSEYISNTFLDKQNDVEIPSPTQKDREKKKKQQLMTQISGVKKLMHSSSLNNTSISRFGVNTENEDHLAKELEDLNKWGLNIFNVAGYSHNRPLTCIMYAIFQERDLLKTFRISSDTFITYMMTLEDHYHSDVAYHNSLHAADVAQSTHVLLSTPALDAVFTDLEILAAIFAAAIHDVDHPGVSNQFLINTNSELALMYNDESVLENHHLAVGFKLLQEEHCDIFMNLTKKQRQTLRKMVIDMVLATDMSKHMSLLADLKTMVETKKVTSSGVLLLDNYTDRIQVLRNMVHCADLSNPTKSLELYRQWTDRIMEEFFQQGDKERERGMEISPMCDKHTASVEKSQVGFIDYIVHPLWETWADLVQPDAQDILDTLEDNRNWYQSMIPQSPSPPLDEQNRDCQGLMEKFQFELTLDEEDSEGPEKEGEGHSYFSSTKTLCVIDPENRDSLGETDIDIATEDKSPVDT
Sequence of Lysosomal acid glucosylceramidase (Homo sapiens) (P04062 whole entry, looked up): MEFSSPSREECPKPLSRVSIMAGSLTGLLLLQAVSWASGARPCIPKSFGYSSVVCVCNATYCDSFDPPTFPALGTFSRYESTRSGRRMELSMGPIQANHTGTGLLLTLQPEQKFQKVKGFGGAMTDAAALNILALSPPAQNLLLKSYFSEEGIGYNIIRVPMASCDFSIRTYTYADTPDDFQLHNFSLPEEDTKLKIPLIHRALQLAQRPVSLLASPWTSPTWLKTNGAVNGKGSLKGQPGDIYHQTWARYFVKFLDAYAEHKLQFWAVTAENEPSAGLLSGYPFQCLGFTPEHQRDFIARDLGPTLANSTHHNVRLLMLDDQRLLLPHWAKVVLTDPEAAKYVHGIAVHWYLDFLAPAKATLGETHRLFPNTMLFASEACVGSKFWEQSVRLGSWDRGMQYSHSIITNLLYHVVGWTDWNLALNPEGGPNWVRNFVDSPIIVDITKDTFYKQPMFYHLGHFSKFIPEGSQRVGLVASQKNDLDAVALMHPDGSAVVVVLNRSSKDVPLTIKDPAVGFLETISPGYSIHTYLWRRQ

C[C@@]1(C(=O)O)CCC[C@@H]1C(=O)O
inactive: Potency [1] > 11.4 µM | activity change, negative = inhibition [2] 8.46% | activity change, negative = inhibition [3] -9.8% [at 2.29 µM] | activity change, negative = inhibition [4] 5.02% | activity, negative = inhibition [5] 2.41% | Potency [6] > 46 µM | Potency [7] > 9.22 µM | Potency [8] | Potency [9] | activation [10] 4.07%

O=C(O)[C@H]([C@H]1NCCS1)N1Cc2ccccc2C1
inactive: Potency [1] > 11.4 µM | activity change, negative = inhibition [2] 11% | activity change, negative = inhibition [3] -13.4% [at 2.29 µM] | activity change, negative = inhibition [4] 5.16% | activity, negative = inhibition [5] 2.46% | Potency [6] > 46 µM | Potency [7] > 9.22 µM | Potency [8] | Potency [9] | activation [10] 13.9%

O=S(=O)(O)c1ccc(-c2nnc(-c3ccccn3)nc2-c2ccc(S(=O)(=O)O)o2)o1
inactive: Potency [1] > 11.4 µM | activity change, negative = inhibition [2] 4.23% | Potency [3] | activity change, negative = inhibition [4] 3.88% | activity, negative = inhibition [5] 2.53% | Potency [6] > 46 µM | Potency [7] > 9.22 µM | Potency [8] | Potency [9] | activation [10] 8.26%

C[C@@H]1NCC[C@H](CC(=O)O)[C@H]1CC(=O)O
inactive: Potency [1] > 11.4 µM | activity change, negative = inhibition [2] 8.61% | Potency [3] | activity change, negative = inhibition [4] -12% | activity, negative = inhibition [5] 8.09% | Potency [6] > 46 µM | Potency [7] > 9.22 µM | Potency [8] | Potency [9] | activation [10] 3.32%
